Ten compounds from PubChem BioAssay (Tox21) can be followed below.

Assay [1] can be described thus: qHTS assay to identify small molecule antagonists of the vitamin D receptor (VDR) signaling pathway - cell viability counter screen (AID 743225). Note: nearly all actives have a fitted effect of over 50% in size. Note: potency is the fitted concentration of half-maximal effect. In outline:
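Same-well multiplex: following 16 h treatment of HEK 293T cells carrying a UAS-driven beta-lactamase reporter with compound and agonist (3 nM final), and a 2 h FRET substrate step, CellTiter-Glo was added and luminescence read after 30 min.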

The nature of assay [2]: qHTS assay to identify small molecule agonists of the NFkB signaling pathway - cell viability counter screen (AID 1159515; calls by dose curve; note: nearly all actives have a fitted effect of over 55% in size; note: potency is the fitted concentration of half-maximal effect). In outline: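 5 hr compound treatment of NFkB-bla ME-180 cells (2,000/well, seeded overnight beforehand), followed by reporter substrate for 1.5 hr. CellTiter-Glo added afterward; luminescence after 30 min RT.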
A short description of assay [3]: qHTS assay to identify small molecule antagonists of the retinoid-related orphan receptor gamma (ROR-gamma) signaling pathway - cell viability counter screen (AID 1159520). Note: nearly all actives have a fitted effect of over 50% in size. Note: potency is the fitted concentration of half-maximal effect. In outline: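 Tet-on ROR gamma CHO cells (1,000/well) were plated 4 hr, given compounds in DMSO for 2 hr at 37 C, then induced with 1 uM final doxycycline for 16 hr. Viability was read as ATP by CellTiter-Glo luminescence after 30 min.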

In assay [4] the target is Nuclear receptor ROR-gamma (Homo sapiens) (UniProt P51449). The assay is described as follows: qHTS assay to identify small molecule antagonists of the retinoid-related orphan receptor gamma (ROR-gamma) signaling pathway (AID 1159521; note: potency is the fitted concentration of half-maximal effect; nearly all actives have a fitted effect of over 50% in size). In outline:
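Inducible-expression reporter assay: doxycycline (1 uM final) switched on RORγ in CHO cells bearing a ROR response element-luciferase construct, with test compounds present from 2 h beforehand. Decreased luminescence after 16 h defined antagonist activity.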

Assay [5] is described as follows: qHTS assay to identify small molecule agonists of the AP-1 signaling pathway - cell viability counter screen (AID 1159525; calls by dose curve; note: nearly all actives have a fitted effect of over 55% in size; note: potency is the fitted concentration of half-maximal effect). The method in brief: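 ME-180 AP-1-bla, 2500 cells/well, Opti-MEM + 0.5% dialyzed FBS; overnight 37 °C; cpd 15-pt titration, 5 h 37 °C; CellTiter-Glo 30 min RT; luminescence read; normalised to TOAB and DMSO controls.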
The nature of assay [6]: qHTS assay to identify small molecule agonists of the RXR signaling pathway - cell viability counter screen (AID 1159529). Note: nearly all actives have a fitted effect of over 50% in size. Note: potency is the fitted concentration of half-maximal effect. In outline:
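Counter screen: CellTiter-Glo luminescence. Cells: RXR-alpha-UAS-bla HEK 293T. Medium: 2% charcoal-stripped FBS. Treatment: 16 h, 37 C. Reagent incubation: 30 min, RT.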

The nature of assay [7]: qHTS assay to identify small molecule antagonists of the retinoic acid receptor (RAR) signaling pathway (AID 1159552; note: nearly all actives have a fitted effect of over 50% in size; note: potency is the fitted concentration of half-maximal effect). In outline:
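Antagonism of retinol-induced RARE reporter activity was measured in C3RL4 cells. Exposure to compounds and 1 uM final retinol lasted 6 hr at 37 C, with luminescence as endpoint.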

The nature of assay [8]: qHTS assay to identify small molecule agonists of the retinoic acid receptor (RAR) signaling pathway (AID 1159553). In outline:
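Activation of retinol signaling was monitored via a RARE luciferase reporter in C3RL4 cells. After 6 hr compound treatment at 37 C, detection reagent was added for 30 min at room temperature before luminescence reading.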

A short description of assay [9]: qHTS assay to identify small molecule antagonists of the estrogen related receptor (ERR) signaling pathway (AID 1224819). The method in brief:
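qHTS in ERR cells, 2,000/well, 1536 format. Cpd (DMSO) added after 6 h settle, 18 h 37 C. One-Glo luminescence, 30 min RT.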

Assay [10] can be described thus: qHTS assay to identify small molecule agonists of the estrogen related receptor (ERR) signaling pathway (AID 1224820). In outline:
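Cells: ERR line from NTP, 2,000/well. Pre-incubation 6 h, 37 C/5% CO2. Compound (DMSO) pin transfer, 18 h 37 C. One-Glo, 30 min RT, luminescence.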

The nature of assay [11]: qHTS assay to identify small molecule agonists of the estrogen related receptor signaling pathway with the pleiotropic PPARgamma coactivator (PGC) (AID 1224823). The method in brief:
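Steps: plate PGC/ERR cells at 2,000 cells/well; incubate 6 h, 37 C/5% CO2; pin-transfer compounds (DMSO); incubate 18 h, 37 C; add One-Glo; 30 min RT; read luminescence.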

Assay [12] can be described thus: qHTS assay to identify small molecule antagonists of the estrogen related receptor (ERR) signaling pathway from Tox21 library - cell viability counter screen (AID 1224834). Note: nearly all actives have a fitted effect of over 30% in size. Note: potency is the fitted concentration of half-maximal effect. The method in brief: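 CellTiter-Fluor fluorescence measured; ERR cells; 17.5 h compound incubation at 37 C; 30 min reagent step.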
Assay [13] is described as follows: qHTS assay to identify small molecule agonists of the vitamin D receptor (VDR) signaling pathway - cell viability counter screen (AID 743224). Note: nearly all actives have a fitted effect of over 50% in size. Note: potency is the fitted concentration of half-maximal effect. The method in brief: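 Here cell health was gauged by luminescent ATP detection (CellTiter-Glo, 30 min RT) in VDR-bla cells that had been incubated with test compounds for 16 h at 37C and 5% CO2.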
A short description of assay [14]: qHTS assay to identify small molecule antagonists of the retinoid acid receptor (RAR) signaling pathway - cell viability counter screen (AID 1159551). Note: nearly all actives have a fitted effect of over 35% in size. Note: potency is the fitted concentration of half-maximal effect. In outline:
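Seed C3RL4 cells; next day add compound, then retinol to 1 uM final; incubate 6 h at 37 C; add CellTiter-Glo; read luminescence after 30 min at RT.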

For assay [15], the target named is Luciferin 4-monooxygenase (Photinus pyralis) (UniProt P08659). The assay is described as follows: qHTS assay to identify small molecule inhibitors of firefly luciferase (AID 1224835). Note: series mostly up to about 120 µM; nearly all actives have a fitted effect of over 25% in size. The method in brief: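 Quantitative HTS format; KM concentrations of both substrates. Purified P. pyralis FLuc activity quantified from luminescence images.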
Luciferin 4-monooxygenase (Photinus pyralis), sequence (P08659 whole entry, looked up): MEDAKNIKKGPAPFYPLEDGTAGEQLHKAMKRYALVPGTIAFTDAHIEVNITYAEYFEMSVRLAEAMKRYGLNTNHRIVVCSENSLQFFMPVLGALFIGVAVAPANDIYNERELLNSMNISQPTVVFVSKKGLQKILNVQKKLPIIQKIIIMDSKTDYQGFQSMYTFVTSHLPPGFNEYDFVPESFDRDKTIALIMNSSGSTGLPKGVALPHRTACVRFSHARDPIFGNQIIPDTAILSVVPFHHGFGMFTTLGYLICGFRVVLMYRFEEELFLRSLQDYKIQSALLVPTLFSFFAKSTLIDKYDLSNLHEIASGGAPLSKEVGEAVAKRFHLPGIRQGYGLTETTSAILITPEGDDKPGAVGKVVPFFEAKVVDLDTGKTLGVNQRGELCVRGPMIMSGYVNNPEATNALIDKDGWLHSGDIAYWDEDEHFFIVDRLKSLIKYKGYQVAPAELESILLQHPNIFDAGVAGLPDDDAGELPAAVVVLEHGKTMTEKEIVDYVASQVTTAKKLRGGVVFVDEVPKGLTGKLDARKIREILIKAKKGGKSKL

Several values for one entry are separate records, joined by “and”; a condition that tells them apart may be missing. Equal entries are not always repeated. Results filed as inconclusive are left out. Some structures have more than one record in an assay (separate samples or runs), and their calls can disagree. Activity calls are given as the source filed them. Unless noted, calls come from the whole dose curve; as a rule, active = well fitted curve in the direction sought with a large enough effect in the repeat runs; inconclusive = weak or mixed curves; inactive = no such curve, though single readings can be large; an effect the other way counts as inactive or inconclusive.

Consider `Clc1ccccc1C(c1ccccc1)(c1ccccc1)n1ccnc1`, for which the Potency entry in assay [1], in assay [2] and in [8] was “inactive” throughout. The Potency in assay [3] was 24.3 µM (active) and inactive; in assay [4], 2.73 µM (active) and 7.5 µM (active); in assay [5] it was 21.9 µM (active) and inactive; in [6], 21.9 µM (active); in assay [7], 19.3 µM (active); in assay [9], 12.8 µM (active). For the same compound, in assay [12], the Potency was 27.3 µM (active) and 11.9 µM (active). For the same compound, the call in assay [10] and in assay [11] was inactive.
Consider `Oc1ccc(C2(c3ccc(O)cc3)CC3CC2C2CCCC32)cc1` (stereo not given), for which the Potency is 23.6 µM (active) in [13]; 33.3 µM (active) in [1]; 52.8 µM (active) in assay [2]; 52.3 µM (active) in [3]; 46.6 µM (active) in [4]; 41.9 µM (active) in assay [5]. Also, the Potency in [6] was 16.7 µM (active); in assay [7] it was 46.6 µM (active); in assay [12], 58.7 µM (active).
In the case of `CCc1cc(SCc2sc(-c3ccc(C(F)(F)F)cc3)nc2CN2CCN(c3ccc(OC)cc3)CC2)ccc1OCC(=O)O`, the Potency in assay [13] is 19.5 µM (active); in assay [1], 7.76 µM (active); in [2], 43.6 µM (active); in [3], 30.6 µM (active); in [4], 13.7 µM (active); in assay [5], 43.6 µM (active). Also, the Potency in [6] is 3.89 µM (active); in [7], 61.1 µM (active); in assay [12] it was 34.4 µM (active). Further, the Potency entry in assay [14] and in assay [15] was “inactive” in each case.
As for `CC1=C(C(=O)OC(C)C)C(c2cccc([N+](=O)[O-])c2)C(C(=O)OC2CN(C(c3ccccc3)c3ccccc3)C2)=C(N)N1` (stereo not given), the Potency in assay [1] is 16.9 µM (active); in assay [2], 10.7 µM (active); in [3], 26.6 µM (active); in assay [4] it was 21.1 µM (active); in [5], 15.1 µM (active); in assay [6], 13.4 µM (active). The Potency was 23.7 µM (active) in [7] and 29.8 µM (active) in [12]. Besides, in assay [15], the Potency result is “inactive”.
Consider `Cc1ccc(O)c2ncccc12`, for which the Potency in [13] is 0.944 µM (active); in assay [2], 6.01 µM (active); in [3], 21.1 µM (active); in [4], 15 µM (active); in assay [5], 16.9 µM (active); in assay [12] it was 16.8 µM (active). The Potency entry in assay [14], in [7] and in assay [15] was “inactive” in each case.
For `CCCCCCCCCCCCCCCCCC[N+](C)(C)Cc1ccccc1`, the Potency in assay [13] is 13.9 µM (active); in assay [1], 7.84 µM (active); in assay [2], 22.1 µM (active); in assay [3] it was 27.6 µM (active); in assay [4], 15.5 µM (active); in assay [5], 39.3 µM (active). Moreover, the Potency in assay [6] was 4.95 µM (active); in [14], 61.7 µM (active); in assay [7], 24.6 µM (active); in assay [12], 49 µM (active).
In the case of `CC(C)=CCOc1ccc(/C=C/C(=O)c2ccc(OCC=C(C)C)cc2OCC(=O)O)cc1`, the Potency result in assay [13], in assay [2], in assay [3], in assay [5], in assay [14] and in assay [7] was “inactive” each time. Besides, the Potency entry in assay [8], in assay [12] and in assay [15] was “inactive” throughout.
In the case of `Cc1cccc(N(C)C(=S)Oc2ccc3c(c2)C2CCC3C2)c1` (stereo not given), the Potency entry in [1], in [2], in assay [3], in assay [5], in [7] and in assay [12] was “inactive” throughout. For the same compound, the Potency entry in assay [15] is “inactive”.
Take `CCOC(=O)c1nc(C(Cl)(Cl)Cl)n(-c2ccc(Cl)cc2Cl)n1`: the Potency was 49 µM (active) in assay [1], 21.7 µM (active) in assay [4] and 49 µM (active) in assay [6]. For the same compound, the Potency result in [2], in [5] and in [15] was “inactive” each time.
As to `CN(C)c1ccc(SC#N)cc1`, the Potency entry in assay [13], in assay [3], in [5], in [6], in [8] and in assay [12] was “inactive” each time. Besides, the Potency in assay [2] was 17.4 µM (active); in assay [7], 9.69 µM (active).
